Each structure is given as a SMILES string. Out of some 75,000 compounds screened, about 35 (0.05%) were called active. A call without a number means that no potency is given here. The sample as a whole holds a higher share of actives than the screen did. Values without a mark were called inactive. The call rests on the fitted dose curve; in most records, active means well fitted inhibition curve with a large enough effect; inconclusive means small, poorly fitted or top-dose-only effect; inactive means no such curve, though single readings can be large or run the other way.

Among the data in PubChem BioAssay AID875 (National Center for Advancing Translational Sciences (NCATS), 2007) are activity change, negative = inhibition and Potency values, retold here.
Potency means the concentration at half of the fitted maximal effect.

Breast cancer type 1 susceptibility protein (Homo sapiens), sequence (P38398 whole entry, looked up): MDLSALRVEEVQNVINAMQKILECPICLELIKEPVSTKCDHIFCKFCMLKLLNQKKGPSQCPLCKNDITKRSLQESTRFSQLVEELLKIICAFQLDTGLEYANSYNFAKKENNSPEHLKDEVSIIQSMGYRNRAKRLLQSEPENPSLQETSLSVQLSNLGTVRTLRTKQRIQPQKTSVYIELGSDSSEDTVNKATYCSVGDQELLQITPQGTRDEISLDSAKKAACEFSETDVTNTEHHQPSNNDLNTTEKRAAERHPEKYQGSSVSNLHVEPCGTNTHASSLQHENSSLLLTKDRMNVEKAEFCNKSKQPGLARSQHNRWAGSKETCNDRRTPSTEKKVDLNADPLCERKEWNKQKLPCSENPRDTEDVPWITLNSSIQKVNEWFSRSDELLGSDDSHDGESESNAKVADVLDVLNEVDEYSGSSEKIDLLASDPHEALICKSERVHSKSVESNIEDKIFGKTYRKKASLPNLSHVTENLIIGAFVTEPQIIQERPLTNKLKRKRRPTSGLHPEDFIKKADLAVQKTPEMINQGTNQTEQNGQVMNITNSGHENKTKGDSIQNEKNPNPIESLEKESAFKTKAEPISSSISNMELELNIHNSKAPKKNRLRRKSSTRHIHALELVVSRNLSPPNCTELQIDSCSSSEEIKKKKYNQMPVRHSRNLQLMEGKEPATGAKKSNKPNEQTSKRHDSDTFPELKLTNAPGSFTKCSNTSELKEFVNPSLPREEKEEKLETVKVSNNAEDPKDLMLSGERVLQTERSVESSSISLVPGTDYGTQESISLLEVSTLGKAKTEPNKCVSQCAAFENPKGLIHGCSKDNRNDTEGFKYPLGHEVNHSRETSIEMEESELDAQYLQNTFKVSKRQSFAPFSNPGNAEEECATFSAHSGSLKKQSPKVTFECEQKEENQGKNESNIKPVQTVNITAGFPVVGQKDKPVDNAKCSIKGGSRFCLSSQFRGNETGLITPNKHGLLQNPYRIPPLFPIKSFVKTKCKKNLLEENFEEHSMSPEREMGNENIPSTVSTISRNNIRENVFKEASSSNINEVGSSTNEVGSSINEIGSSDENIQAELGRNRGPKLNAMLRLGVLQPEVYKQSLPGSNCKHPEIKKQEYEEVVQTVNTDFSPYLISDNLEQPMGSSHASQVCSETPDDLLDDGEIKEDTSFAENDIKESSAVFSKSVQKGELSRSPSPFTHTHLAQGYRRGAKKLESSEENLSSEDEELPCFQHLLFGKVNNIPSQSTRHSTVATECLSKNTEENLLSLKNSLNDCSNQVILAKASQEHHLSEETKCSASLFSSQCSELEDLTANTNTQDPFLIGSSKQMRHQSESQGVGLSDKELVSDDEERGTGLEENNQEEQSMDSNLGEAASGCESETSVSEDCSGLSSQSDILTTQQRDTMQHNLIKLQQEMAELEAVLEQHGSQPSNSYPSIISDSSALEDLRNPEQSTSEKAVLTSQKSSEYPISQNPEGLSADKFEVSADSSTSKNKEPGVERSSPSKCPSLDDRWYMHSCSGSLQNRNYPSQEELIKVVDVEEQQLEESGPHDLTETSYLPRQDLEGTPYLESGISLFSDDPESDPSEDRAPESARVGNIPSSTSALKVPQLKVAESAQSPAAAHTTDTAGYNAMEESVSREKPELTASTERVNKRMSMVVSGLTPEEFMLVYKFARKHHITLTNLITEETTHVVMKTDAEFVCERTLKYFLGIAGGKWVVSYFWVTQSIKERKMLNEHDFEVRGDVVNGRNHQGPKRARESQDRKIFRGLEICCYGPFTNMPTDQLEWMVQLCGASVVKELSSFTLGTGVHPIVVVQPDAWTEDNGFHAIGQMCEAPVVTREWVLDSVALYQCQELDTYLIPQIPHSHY

In the assay the target is Breast cancer type 1 susceptibility protein (Homo sapiens) (UniProt P38398). The assay is described as follows: qHTS Assay for Inhibitors of BRCT-Phosphoprotein Interaction (Green Fluorophore). As to conditions: BRCA1 BRCT-phosphopeptide binding, green fluorescence polarization; series mostly up to 76.9 µM. On the procedure:
NIH Molecular Libraries Screening Centers Network [MLSCN]
NIH Chemical Genomics Center [NCGC]
PI Name: Natarajan, Amarnath; University of Texas
A complex of BRCT (C-terminal portion of BRCA1, MW ~35 kDa, His-tagged) and fluorescently labeled pBACH1 phosphorylated 10 aa peptide fragment of BACH1, a helicase implicated in DNA repair, is incubated with library members. Inhibitors of BRCT-pBACH1 binding are detected by a decrease in the fluorescence polarization (FP) of the fluorophore. In order to minimize the effect of fluorescence artifacts and to increase the overall robustness of the screen, the compound library members were incubated in separate reactions with fluorescein labeled probe-protein complexes. Protein and labeled probes were supplied by Dr. Amarnath Natarajan, Department of Pharmacology and Toxicology, University of Texas Medical Branch Galveston, TX.
Assay Buffer: 16mM Na2HPO4, 4 mM NaH2PO4, 150 mM NaCl, 1 mM EDTA, 1 mM DTT, 0.02% NaN3, and 0.01% Tween 20 at pH 7.3.
100 nM labeled decapeptide/250 nM protein in columns 1, 2, 5 - 48. Titration of unlabeled decapeptide control (from 10 mM, then 1:2 dilution in duplicate) pin-transferred to column 2, rows 1 to 16. Column 1 is neutral.
Three uL of reagents were dispensed to 1536-well Greiner black solid-bottom plates. Compounds and controls (23 nL) were transferred
via Kalypsys PinTool. The plates were incubated for 12 min at room temperature, and then read on ViewLux (Perkin-Elmer) High throughput CCD imager using FITC for the fluorescein-labeled decapeptide probe polarization filter sets. During dispense, reagent bottles were kept submerged into 4 deg C water bath and all liquid lines were covered with aluminum foil to minimize probe and protein degradation. All screening operations were performed on a Kalypsys robotic system (Kalypsys, Inc., San Diego, CA) containing one RX-130 and two RX-90 anthropomorphic robotic arms. The timing and order of assay plates passing through the screening system were adjusted such that each compound library plate was assayed against the fluorescein- and rhodamine-labeled assay systems at immediately adjacent time points.
(Quantitative high-throughput screening tests each substance at several concentrations.)
Regarding `CC(=O)c1nc(N2C(=O)C3CC=C(C)CC3C2=O)sc1C` (configuration not stated), the activity change, negative = inhibition entry was “inactive”. Still for that read-out and setting: as for `CCc1nc(Nc2ccc3nccnc3c2)c2oc3ccccc3c2n1`, the entry is “inactive”.

For the compound `CCCCOc1ccc(-c2nnc(-c3ccco3)o2)cc1`, the activity change, negative = inhibition entry is “inactive”.

As to `O=C(CCC(=O)N1CCN(S(=O)(=O)c2ccccc2)CC1)NC1CCCc2ccccc21` (configuration not stated), the activity change, negative = inhibition entry was “inactive”. For the compound `CCN1C(=O)c2cccc3c(N)ccc1c23`, the activity change, negative = inhibition entry was “inactive”. In the case of `Cc1ccc2nc(NC3=NCN(CCc4ccccc4)CN3)nc(C)c2c1`, the activity change, negative = inhibition entry is “inactive”. On to `CCOC(=O)CN1C(=O)C(O)(CC(=O)c2ccccn2)c2ccccc21` (configuration not stated), for which the activity change, negative = inhibition result is “inactive”. `CCOC(=O)c1cc2n(c1C)-c1ccccc1C2=O`: the activity change, negative = inhibition entry is “inactive”. For `COC(=O)[C@@H]1C[C@@]2(O)[C@H](O)[C@H](O)[C@H](O)C[C@H]2N1CC1CCCCC1`, the activity change, negative = inhibition entry is “inactive”. `COc1cc2c(cc1O)C(SC)=NC(C)(C)C2`: the activity change, negative = inhibition result is “inactive”. Turning to `CCC/C(O)=C1\C(=O)CC(C)(C)CC1=Nc1ccccc1OC`, the activity change, negative = inhibition result is “inactive”.

For the compound `CCSc1nc2c(c(=O)[nH]1)C(c1cccnc1)C(C(=O)OC(C)C)=C(C)N2` (configuration not stated), the activity change, negative = inhibition result was “inactive”. As for `CCNS(=O)(=O)c1ccc(NC(=O)Nc2cccc(OC)c2)cc1`, the activity change, negative = inhibition entry was “inactive”. On the same count and under the same terms, for `Cn1c(=O)c2c(ncn2CC(=O)N2CCN(c3ccccc3)CC2)n(C)c1=O` the value was “inactive”; for `CCCC(=O)N1c2ccc(-c3csc(N)n3)cc2CC1C` (configuration not stated), “inactive”; for `Cn1cccc1C(=O)N1CCC[C@@]2(CCN(Cc3nccs3)C2)C1`, “inactive”. Regarding `Cc1ccc(S(=O)(=O)c2c(N)n(C)c3nc4ccccc4nc23)cc1`, the activity change, negative = inhibition entry is “inactive”. For `COc1ccc2c(=O)cc(-c3ccccc3)oc2c1O`, the activity change, negative = inhibition result was “inactive”. Consider `COc1cccc(CNC(=O)C2CCN(S(=O)(=O)c3cccc4cccnc34)CC2)c1`, for which the activity change, negative = inhibition result is “inactive”. Same read-out and setting: as for `CCN(CC)CCNC(=O)Cn1cnc2sc(C)c(S(=O)(=O)N3CCOCC3)c2c1=O`, the entry is “inactive”; as for `COC(=O)c1cc(NC(=O)CN2CCC(C(N)=O)(N3CCCCC3)CC2)cc(C(=O)OC)c1`, “inactive”. `Cc1ccccc1OCC(=O)Nc1ccc(N2CCN(C(=O)C(C)C)CC2)c(Cl)c1`: the activity change, negative = inhibition result was “inactive”. In the case of `O=C(CN1CCN(C(=O)c2ccco2)CC1)Nc1ccc(Cl)c(C(F)(F)F)c1`, the activity change, negative = inhibition result is “inactive”. For the compound `O=C(NCCSc1ccccc1)c1ccco1`, the activity change, negative = inhibition entry was “inactive”. The same measure, in the same setting: as for `COc1ccc(-c2nc3cnc(OC)nc3n(Cc3ccc(F)cc3)c2=O)cc1`, the entry is “inactive”; as for `Cn1cnc2c1c(=O)n(Cc1c(Cl)cccc1Cl)c(=O)n2C`, “inactive”; as for `Cc1sc2c(c1C)c(=O)n(-c1ccccc1)c1nncn21`, “inactive”. As to `CN(C)CCOC(=O)C(c1ccccc1)C1(O)CCCC1` (configuration not stated), the activity change, negative = inhibition is -1.8% [at 3.08 µM].

On to `CCC(=O)c1ccc(OCC(O)CN2CCN(c3cccc(C(F)(F)F)c3)CC2)cc1` (configuration not stated), for which the activity change, negative = inhibition result was “inactive”.

Regarding `O=S(=O)(/C=C/c1ccccc1)NCCc1ccccn1`, the activity change, negative = inhibition entry is “inactive”.

As to `CCOC(=O)/C=c1\s/c(=C\c2ccccc2OC)c(=O)n1CC(=O)N1CCOCC1`, the activity change, negative = inhibition entry is “inactive”. For `CCn1c(CNC(=O)c2ccc(OC)c(OC)c2)nnc1SCC(=O)Nc1ccccc1`, the activity change, negative = inhibition entry was “inactive”. For the compound `CCS(=O)(=O)N(C)[C@@H]1c2cc(C#N)ccc2OC(C)(C)[C@H]1O`, the activity change, negative = inhibition result was “inactive”. For `O=C(c1cnccn1)N1CCC2(CCN(Cc3cc(C(F)(F)F)cc(C(F)(F)F)c3)CC2)CC1`, the activity change, negative = inhibition entry was “inactive”. For `COc1ccccc1CNC(=O)C1CCN(S(C)(=O)=O)CC1`, the activity change, negative = inhibition result is “inactive”.

Turning to `CCn1ncc(Br)c1C(=O)Nc1cc(C)ccc1F`, the activity change, negative = inhibition result is “inactive”.

Take `Cc1ccc(S(=O)(=O)N2CCC(C(=O)N[C@@H](C)C(=O)NCCc3ccccc3)CC2)cc1`: the activity change, negative = inhibition entry is “inactive”. In the case of `O=P(c1ccc2c(c1)OCCO2)(N1CCOCC1)N1CCOCC1`, the activity change, negative = inhibition entry is “inactive”. `O=[n+]1c2c(n([O-])c3cc(Br)ccc31)CCC2`: the activity change, negative = inhibition entry is “inactive”. In the case of `COC(=O)c1ccc(C23CC4(C2)[C@H](CN(Cc2cccnc2)[C@@H]4c2ccccc2)C3c2ccc(Cl)nc2)cc1` (some centres not stated), the activity change, negative = inhibition entry is “inactive”. In the case of `CCOc1ccc(NC(=O)Nc2cc(C)ccc2OC)cc1`, the activity change, negative = inhibition result is “inactive”.

For `Cc1cccc2c3c(ccc12)C1=C(C(=O)C3=O)C(C)CO1` (configuration not stated), the activity change, negative = inhibition result is “inactive”. As to `O=C1NC(c2ccncc2)Nc2sc3c(c21)CCCC3` (configuration not stated), the activity change, negative = inhibition entry was “inactive”. For the compound `CCOC(=O)c1cc2n(c1N)-c1ccccc1C2=O`, the Potency is 15.8 µM (active).

With `CCOc1ccc(OCC)c(NC(=O)CN(C)S(=O)(=O)c2cccc3nsnc23)c1`, the activity change, negative = inhibition entry is “inactive”. On the same count and under the same terms, as for `CCC1=C(OC(=O)N(CC)CC)N2C(=O)OC(=NCC3CC3)[C@]2(C)[C@H]2C1=CC[C@H]1C(=O)N(CC(=O)OC)C(=O)[C@H]12`, the entry is “inactive”; as for `CC(=O)N(Cc1cccs1)C1CCOC(C)(C)C1` (configuration not stated), “inactive”; as for `O=C(CN1C(=O)CSc2ncccc21)N1CCOCC1`, “inactive”.

`Cn1c(=O)n(C)c2cc(CNc3ccc(N4CCOCC4)c(C(=O)O)c3)ccc21`: the activity change, negative = inhibition entry is “inactive”. Turning to `O=C(Nc1ccc(S(=O)(=O)N2CCCC2)cc1Cl)C1=COCCO1`, the activity change, negative = inhibition result is “inactive”. `COc1ccccc1-c1nc(NCc2cccs2)c2ccccc2n1`: the activity change, negative = inhibition entry is “inactive”.

As to `COC(=O)[C@@H]1C[C@@]2(O)[C@@H](O)[C@@H](O)[C@@H](O)C[C@H]2N1Cc1ccc(C)s1`, the activity change, negative = inhibition result was “inactive”.
